High-throughput results from PubChem.
The list is not random: actives were taken first. Their share in the collection is about 3.7%.
TIM10 inh: growth inhibitors of isogenic TIM10 control yeast, primary screen, counter-screen for tim10-1 yeast inhibitor project, luminescence, uHTS; S. cerevisiae TIM10 strain growth, BacTiter-Glo luminescence, 24 h; inhibition, % at 10 µM; 330,000 compounds, 1.4% hits;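 active means inhibition of 40% or more at the single tested concentration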;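 further: wild-type TIM10 isogenic control strain grown at permissive 25 °C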
tim10-1 inh: growth inhibitors of tim10-1 mutant yeast, primary screen, luminescence, uHTS | 330,000 compounds, 2.2% hits | S. cerevisiae tim10-1 ts strain growth, BacTiter-Glo, 24 h | inhibition, % at 20 µM;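 active means inhibition of at least 40%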;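 further: mutant grown at 25 °C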
Rce1 inhib: yeast Rce1p protease inhibitors, primary screen, biochemical, fluorescence, cell-free homogeneous; calls only; 290,000 compounds, 0.27% hits; AID 2563, 2010; yeast membranes, quenched prenylated peptide cleavage fluorescence;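 active means fall in fluorescence gain of 50% or more versus controls, with final raw signal at or below 3038400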
Target sequence (Q03530 whole entry, looked up): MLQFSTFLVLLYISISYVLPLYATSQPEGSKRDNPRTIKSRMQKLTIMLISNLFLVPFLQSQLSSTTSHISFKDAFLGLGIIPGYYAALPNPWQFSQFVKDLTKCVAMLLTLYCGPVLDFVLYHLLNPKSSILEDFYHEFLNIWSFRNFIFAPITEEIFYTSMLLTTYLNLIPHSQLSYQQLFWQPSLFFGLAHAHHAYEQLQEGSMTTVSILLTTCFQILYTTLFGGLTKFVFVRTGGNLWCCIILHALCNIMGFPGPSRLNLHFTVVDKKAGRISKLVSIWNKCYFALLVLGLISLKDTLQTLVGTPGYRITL
PfHsp90 set2: growth inhibition of PfHsp90-expressing yeast, primary screen, antimalarial PfHsp90 inhibitor project, S. cerevisiae, BacTiter-Glo luminescence, single point, set 2; 310,000 compounds, 0.32% hits; inhibition, % at 9.4 µM; BacTiter-Glo ATP, 48 h; yeast lacking PDR1 and PDR3 efflux regulators; AID 504621, 2011;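 active means every replicate shows inhibition above about 80%, whatever the replicate mean, limit read from the data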
tim23-1 inh: growth inhibitors of tim23-1 mutant yeast, primary screen, luminescence, uHTS | S. cerevisiae tim23-1 growth, BacTiter-Glo luminescence, 24 h | 330,000 compounds, 1.3% hits | inhibition, % at 20 µM;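 active means growth inhibition of the mutant yeast at or above 50%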;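 further: temperature-sensitive mutant grown at 25 °C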
tim23-1 conf: tim23-1 mutant yeast growth inhibitors, confirmation, luminescence, single concentration | shares compounds with tim23-1 inh | S. cerevisiae tim23-1 growth, BacTiter-Glo luminescence, 24 h | inhibition, % at 20 µM | 4,400 compounds, 83% hits | AID 463218, 2010;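 active means inhibition above about 39% in either of two replicate wells at 20 µM, limit read from the data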;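 further: temperature-sensitive tim23-1 mutant grown at 25 °C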
Each line names hits and unclear results; the compound was inactive in the other large screens (follow-up assays come after a bar, where shown); ! = not confirmed by another sample.

CC(=O)c1ccc(N2CCN(C(=O)c3ccc(Br)cc3)CC2)c(F)c1	tim23-1 inh 57.1 | tim23-1 conf inactive
COc1cccc(CNc2ccc([N+](=O)[O-])cc2Cl)c1O	tim23-1 inh 58.1 | tim23-1 conf 65.2
Cc1nc(Nc2ccc(O)cc2)c2c3c(sc2n1)CCCC3	tim23-1 inh 51.8 | tim23-1 conf 45.4
O=C(Cc1cccc(NC(=O)C2CCCN(C(=O)C3CCCC3)C2)c1)Nc1cccc(C(=O)N2CCCCC2)c1 (stereo not given)	none (no result: TIM10 inh, tim10-1 inh, Rce1 inhib, tim23-1 inh)
COc1cc2cnc(-c3ccccc3)cc2cc1OC	tim23-1 inh 51.7 (no result: Rce1 inhib) | tim23-1 conf 44.5
O=S1c2ccccc2Oc2ccccc21	none (no result: TIM10 inh, tim10-1 inh, Rce1 inhib, tim23-1 inh)
CCC/C(C)=N/NC(=O)c1ccccc1O	none
c1ccc(-c2cc3ccccc3cn2)cc1	tim23-1 inh 50.6 (no result: Rce1 inhib) | tim23-1 conf 75.4
O=c1[nH]c(-c2ccco2)nc2sc3c(c12)CCCC3	tim23-1 inh 50.3 | tim23-1 conf 48.5
O=C(COc1cc2oc(=O)c3c(c2cc1Cl)CCC3)NCc1ccccn1	none
Cc1nc(C)c(C(=O)N2CCCC(C(=O)c3ccc(Cl)cc3C)C2)s1 (stereo not given)	none
CCCCCCCCCCCCCCCC(O)C(N)CO (stereo not given)	tim23-1 inh 52.1 | tim23-1 conf 43.8
O=C(COC(=O)c1cc([N+](=O)[O-])ccc1N1CCOCC1)NCc1ccc(Cl)cc1Cl	tim23-1 inh 50.9 | tim23-1 conf 48.0
O=C(Cn1c(CO)nc2ccccc21)Nc1ccc2c(c1)OCCCO2	none (no result: Rce1 inhib)
Cc1c(O)cc2c(c1O)C(=O)CC(c1ccccc1)O2 (stereo not given)	tim23-1 inh 50.8 | tim23-1 conf 47.7
COc1cccc2c1C(=O)C=C(C)C2=O	tim23-1 inh 50.0 | tim23-1 conf 46.8
O=C(NCc1ccco1)C(c1ccccc1)N(C(=O)Cc1cccs1)c1ccccc1F (stereo not given)	none
OC(COc1cccc2ccccc12)CN1CCN(c2cccc(Cl)c2)CC1 (stereo not given)	tim23-1 inh 69.0 | tim23-1 conf inactive
COc1ccc(Oc2coc3cc(OC(=O)c4cccs4)ccc3c2=O)cc1	none
Cc1ccc(CSc2ncnc3onc(C)c23)cc1	none
O=C1ON=C(c2ccccc2[N+](=O)[O-])/C1=C/c1cccc([N+](=O)[O-])c1O	none (no result: Rce1 inhib)
CCN(CC)CCN(C(=O)c1ccc([N+](=O)[O-])cc1)c1nc2ccc(OC)cc2s1	none
CCOC(=O)c1sc(NC(=O)c2cccs2)cc1C	tim23-1 inh 55.4 | tim23-1 conf 77.8
OC(COc1ccc(Cl)c2ccccc12)CN1CCN(c2ccccn2)CC1 (stereo not given)	tim23-1 inh 63.0 | tim23-1 conf inactive
COc1cccc(-n2nnnc2SCC(=O)N2CCCc3ccccc32)c1	tim23-1 inh 57.8 | tim23-1 conf 54.5
O=C(NC(=S)Nc1ccccc1)c1cc(-c2ccccc2)nc2ccccc12	none
O=C(Nc1ccc(-c2cn3c(n2)SCC3)cc1)c1ccco1	tim23-1 inh 50.6 | tim23-1 conf 44.0
CCOC(=O)C1=C(C)N=c2s/c(=C3/C(=O)Nc4ccccc43)c(=O)n2C1c1ccc(C)cc1 (stereo not given)	none
CCOC(=O)c1[nH]cnc1C(=O)Nc1cccc(Cl)c1	none
CC1=CC(=O)c2ccccc2C1=O	tim23-1 inh 51.3! | tim23-1 conf 63.3
Oc1ccc2ccccc2c1/C=N/Nc1nnc(-c2ncc[nH]2)c2ccccc12	PfHsp90 set2 121.5, tim23-1 inh 68.7 | tim23-1 conf 65.3
O=c1[nH]c(S)nc2sc3c(c12)CCCC3	none
Cc1ccccc1[C@]1(C)ON(c2ccccc2C(F)(F)F)C1=O	tim23-1 inh 52.9 (no result: Rce1 inhib, PfHsp90 set2) | tim23-1 conf 57.6
c1ccc2cc(OCc3nc4ccccc4[nH]3)ccc2c1	tim23-1 inh 51.6 | tim23-1 conf inactive
COc1cccc(CN2CCNC(=O)C2CC(=O)N(C)C2CCOCC2)c1OC (stereo not given)	none (no result: Rce1 inhib)
c1ccc(-c2cc3cc4c(cc3cn2)OCO4)cc1	tim23-1 inh 62.4 (no result: Rce1 inhib) | tim23-1 conf 49.8
C/C(=N\NC(=O)c1cc2ccccc2cc1O)c1cc2ccccc2o1	none
C=CCNc1nc2ccccc2nc1NS(=O)(=O)c1ccc(Br)cc1	tim23-1 inh 50.3 | tim23-1 conf 54.5
Cn1c(N2CCOCC2)nc2c1c(=O)n(Cc1ccc(Cl)c(Cl)c1)c(=O)n2C	tim23-1 inh 54.8 (no result: Rce1 inhib) | tim23-1 conf inactive
S=c1[nH]nc(COc2ccccc2)n1/N=C/c1c(Cl)cccc1Cl	none
O=Cc1ccccc1OCc1ccc2c(c1)OCO2	tim23-1 inh 56.9 | tim23-1 conf 56.1
O=C(O)C12CC3CC(C1)CC(n1cnc(Cl)n1)(C3)C2	none
O=C(Nc1ccc(-c2nc3ccc(NC(=O)c4cccs4)cc3[nH]2)cc1)c1cccs1	none
O=C1C(NS(=O)(=O)c2cccs2)=C(N2CCN(Cc3ccccc3)CC2)C(=O)c2ccccc21	tim23-1 inh 52.7 | tim23-1 conf inactive
COc1ccc(OCc2nc3ccccc3[nH]2)cc1	none
O=C(CSc1cccc[n+]1[O-])Nc1ccccc1Oc1ccccc1	tim23-1 inh 69.5 | tim23-1 conf 76.2
Cc1ccc(S(=O)(=O)NCC(=O)OCc2csc(-c3ccccc3)n2)cc1	none
Brc1ccc(-c2csc(Nc3nc(-c4ccc(Br)cc4)cs3)n2)cc1	tim23-1 inh 53.4 | tim23-1 conf inactive
Cc1ccc(Oc2ccc(-c3nc(N)nc(N)n3)cc2)cc1C	none
CCN1CCN(c2nc3sc4c(c3c(=O)n2-c2ccc(OC)cc2)CCCCC4)CC1	none
O=C(CSc1cccc[n+]1[O-])CSc1cccc[n+]1[O-]	tim23-1 inh 71.0 | tim23-1 conf 61.3
O=C1OCCC1Sc1nc2ccccc2c(=O)n1Cc1ccc(F)cc1 (stereo not given)	tim23-1 inh 50.0 | tim23-1 conf inactive
COc1ccc(-c2cc3cc(OC)c(OC)cc3cn2)cc1	none (no result: Rce1 inhib)
Cc1ccc(OCC(O)CNC(C)c2ccccc2)cc1C (stereo not given)	none
c1ccc(Nc2ncnc3[nH]ncc23)cc1	none (no result: PfHsp90 set2)
COc1cc(OC)cc(-c2cc3ccc(OC)cc3cn2)c1	tim23-1 inh 51.2 (no result: Rce1 inhib) | tim23-1 conf 54.5
CCN(CC)S(=O)(=O)c1ccc2oc(C(=O)N3CCCCCC3)c(C)c2c1	none
O=C(c1cnn2ccccc12)N(Cc1ccco1)C1CCCC1	none
Nc1ccc(N=Nc2ccccc2O)c(N)c1	tim23-1 inh 55.0 (no result: PfHsp90 set2) | tim23-1 conf 46.3
c1ccc(-c2ccnc3nc(N4CCN(c5ccccc5)CC4)nn23)cc1	tim23-1 inh 51.4 | tim23-1 conf inactive
Cc1nc2scc(C)n2c(=O)c1S(=O)(=O)Nc1ccc(OC(F)(F)F)cc1	tim23-1 inh 60.0 | tim23-1 conf 64.5
Cc1ccc(NC(=O)c2ccc(Cl)c(NC(=O)c3cccs3)c2)cc1	tim23-1 inh 66.3 | tim23-1 conf 66.2
